Laboratory results taken from the supplement of paper PMC11417369.
Whole data set: some 25,000 sequences, median “ln(normalized median fluorescence intensity)” near 7.1, cut for the highest 2% near 10. The entries come from a sample that favours the highest values as a whole.

test system: PfSIP2 AP2 domain 1 (GST-tagged); test: gcPBM binding intensity (ln(normalized median fluorescence intensity)); higher = stronger DNA binding
How it was run: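 In this array assay, P. falciparum DNA-binding domains with a GST tag, expressed in E. coli, were applied for 1 h to primer-extended double-stranded 36-bp intergenic genomic probes and negative controls on an Agilent 4 × 180k array. Bound protein was visualised with Alexa488 anti-GST antibody at 488 nm. Binding intensity is the highest Masliner-normalised natural-log median intensity across replicate spots of either probe orientation.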

Sequence	gcPBM binding intensity (ln)
GAATTTATGAACTGTGCATGTAAAAAAAACAACAAA [TGCATGCA_site449]	8.15
GATTTTAATGGGTGTACACATTTATTTATATAAAGT [CACACA_site5317]	7.54
GTATTATTTTATGATGCATGTGTATTTCATATATGC [TGCATGCA_site660]	6.98
AGGATAAAAGTTATGGTGCATTAACCTATTTAAATA	10.2
AAAATCTAATATAATGCACACATAAAAAAAAATCAA [CACACA_site9211]	7.52
ACATTGCACCCGTGCACACATAGAAAAATAATTCTT [CACACA_site409]	12.2
TCCTTATATTTGCACACACACACAAGAAAATGAAAA [CACACA_site6613]	8.3
AAATGTTGAAATGATACACACATATATATATATATA [CACACA_site2517]	9.59
AAAAAAAAAGATCACACACACATAAATATAAACAAA [CACACA_site5285]	6.92
AAAATTTATATAGGCACACAAATAAATTAATACATA [CACACA_site1418]	6.76
AAAAATAATCATTAGGTGCAAAAAATATATATATAT [GTGCAC_site9631]	9.96
TTTTAAAAACGGCATGCATGTAATACATGGAAGGAA [TGCATGCA_site480]	7.46
TATTATTAATATGTATGGTTGTAATCTGTGTCTCCT [TGCATGCA_negctrl_site190]	7.12
AATATTAAACAAAATAAATATATAAAAAATAAATAA [GTGCAC_negctrl_site93]	6.79
TACCAATGCATAACGGTGCAAAAAAATAAGGAATAA	10.7
TAAAATTAAATGAAATCATTATTCATTTTTATTTTA [CACACA_negctrl_site1281]	6.67
AAAAAAAAAAAAAAAGTGCACAGTCGTTTTAAAAAA [GTGCAC_site9848]	10.7
ATATATATATATGCATGTACATATATTTGTTATATC [XGTACX_site3197]	9.3
GACATATAAATATACACACATACGTAAGTATATTAA [CACACA_site1790]	6.91
AGGTGTATCATAAAATGTACATACATACATACATAA [XGTACX_site4479]	7.02
AATATAAAAATGCACACACACAAAAAAAAAAAAAAA [CACACA_site6546]	7.37
AACCATTTTAAATATGCACACAGATGCACTAACACA [CACACA_site8565]	11
TTTATATGTATTAAGTGTACACATATAATGTGTTTG [XGTACX_site6629]	7.29

Sequence	gcPBM binding intensity (ln)
ATATAAAGTATGTTAGTGCACTTTTTTTTTTTTTTT [GTGCAC_site9419]	11.2
TTTTTTTTTAATAAAATTATAATAAATATGAAATTA [XGTACX_negctrl_site369]	6.67
TAATCATTTTAGCTTACACACAAAATTTTGTTATAA [CACACA_site2939]	6.93
TAATATATTTATAGAGCATGCAACGTAATATTATTA [TGCATGCA_site863]	7.12
AAATGTTGAAAAATATGTACATATTATATATATTAT [XGTACX_site1165]	7.1
TTAATATTGTATTTCACACATAATTTAATATACTCA [CACACA_site5678]	6.87
TCTACAAAATTATCATGTACATATTATTATAATTAT [XGTACX_site6585]	7.28
ATTATGCACGGACACACACACACACCCCTAAAAAAT [CACACA_site5426]	7.88
AAAAAAAATATGAAAACACACATATATAAATAAATA [CACACA_site113]	6.89
AATATAAGAATATATACACACATAAATACATACATA [CACACA_site4128]	7.01
ATCTTTCAATAATTCACACATATATATATATATATA [CACACA_site4598]	9.91
AATATCATTATATAAGTGCATTTTTTAAAAGATAAA [GTGCAC_site9479]	9.12
AATATAAAAAGGCACACACACAAAAAAAAAAAAAAA [CACACA_site896]	7.13
GAAAGGACAAGAATAGTGCACATGCAATGTTATTTT [GTGCAC_site9985]	9.8
GGTATTTTCACATATAGTACACAAAAATAAAATAAA [XGTACX_site2139]	7.79
TTGCATATTTCTAATTGTACATTATTTTATTTTATA [XGTACX_site8451]	6.96
ATAATAAATACACTAGTGCAAAATAATATATGTACT [GTGCAC_site9707]	8.13
GAAATTTCCCATATTACACACATACTATGATATATA [CACACA_site5987]	7.12
CATAATTTAAAAAAGGTGCAAAATGGATAATATATA [GTGCAC_site9657]	11
ACAAATTGTTAAAGGTGTACAATACATATATAAGAA [XGTACX_site4906]	7.38
TTGCACTCGTAAAAAGCACACATATAAAAACATTTA [CACACA_site7997]	8.15
AAAGAAATATATACAAAAATATGAACAATTTATTAT [XGTACX_negctrl_site78]	6.81
